Compound activity as filed in PubChem.
PfHsp40 yeast – rescue of yeast from PfHsp40 toxicity, primary screen, S. cerevisiae, ATP luminescence | 340,000 tested, 0.68% active | S. cerevisiae expressing PfHsp40, growth rescue | growth rescue, % at 12.5 µM; in the data active = growth rescue above about 28%, passing the limit was not always enough; inconclusive = no clear call, values can overlap the other calls;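 also: yeast W303a lacking pdr1 and pdr3 grown in galactose medium; growth measured after three days at 30 °C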
BioA inh-1 – M. tuberculosis BioA enzyme inhibitors, primary screen, biochemical, plate reader, single point, HTS. 7,8-diaminopelargonic acid synthase BioA (Mycobacterium tuberculosis). purified M. tuberculosis BioA enzyme. inhibition, % at 9.99 µM. 360,000 tested, 0.096% active. AID 602481, 2012; in the data active = inhibition above about 40%; inconclusive = no clear call, values can overlap the other calls
VHR inh abs – VHR1 phosphatase inhibitors, primary screen, biochemical, absorbance, uHTS; AID 1654, 2009; recombinant VHR phosphatase, pNPP absorbance; Dual specificity protein phosphatase 3 (Homo sapiens), P51452; 290,000 tested, 0.52% active; inhibition, % at 13.3 µM; in the data active = inhibition above about 50%
Target sequence (P51452 whole entry, looked up): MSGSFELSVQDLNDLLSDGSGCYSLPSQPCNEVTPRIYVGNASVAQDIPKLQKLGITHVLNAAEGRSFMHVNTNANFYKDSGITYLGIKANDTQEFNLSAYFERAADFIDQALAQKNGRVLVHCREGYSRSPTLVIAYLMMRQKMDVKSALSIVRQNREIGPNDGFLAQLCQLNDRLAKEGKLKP
Vc quorum ag – inducers of Vibrio cholerae quorum light production without autoinducers, primary screen, BH1578 luxS cqsA deficient, single point. V. cholerae BH1578 lux reporter, luminescence, 6 h. activation, % at 18.7 µM. 350,000 tested, 0.16% active; in the data active = activation mostly above about 9.7%, no sharp cut-off; inconclusive = no clear call, values can overlap the other calls; inactive = mostly below about 3.7%
Yp Topo-I inh – Yersinia pestis topoisomerase I inhibitors, primary screen, biochemical, cleavage product accumulation, plate reader, single point | DNA topoisomerase I (Yersinia pestis CO92) | 360,000 tested, 0.064% active | Y. pestis Topo-I cleavage product accumulation | activity, % at 10 µM | AID 504884, 2011; in the data active = activity above about 50%, passing the limit was not always enough; inconclusive = no clear call, values can overlap the other calls
TcdB inh – TcdB glycohydrolase inhibitors, primary screen, biochemical, single point, plate reader | Toxin B (Clostridioides difficile), P18177 | TcdB glycohydrolase enzymatic assay | inhibition, % at 9.99 µM | 350,000 tested, 0.24% active | AID 652162, 2013; in the data active = inhibition above about 10%
BioA inh-2 – Mtb BioA enzyme inhibitors, dose response, biochemical, plate reader, cherry-pick samples, set 03; shares compounds with BioA inh-1; purified BioA enzyme; max activity, %; 310 tested, under 10 active; AID 651679, 2012;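 also: top concentration of the dilution series was 10 µM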
HepG2 cytotox – cytotoxicity in HepG2 cells, dose response, cytotoxicity control, cell-based, plate reader, cherry-pick, two tests; shares compounds with BioA inh-1; max activity, %; 310 tested, under 10 active; AID 651898, 2012
NIH3T3 tox 5 – cytotoxicity in NIH3T3 fibroblasts, dose response, cytotoxicity control, cell-based, plate reader, cherry-pick, two tests | shares compounds with BioA inh-1 | activity change, negative = cytotoxicity, % at 26 µM | 310 tested, under 10 active
Numbers stand for hits; . = inactive; ? = inconclusive; / = not tested or not shown. Hits are enriched below; roughly 1.2% of the tested compounds scored in any of these assays. Unless noted, no rule for the calls is given here.

SMILES | PfHsp40 yeast | BioA inh-1 | VHR inh abs | Vc quorum ag | Yp Topo-I inh | TcdB inh | BioA inh-2 | HepG2 cytotox | NIH3T3 tox 5
Cc1cc2c(c(=O)n1Cc1cccnc1)C(c1cccs1)C(C#N)=C(N)O2 (stereo not drawn) | . | 64 | . | . | . | / | . | . | .
Fc1ccc(-c2ccc3c(c2)C2CC3CCN2)cc1 (stereo not drawn) | . | 66 | / | . | . | . | . | . | .
O=C(NC(NCc1ccccc1)C(Cl)(Cl)Cl)c1cccnc1 (stereo not drawn) | . | . | . | . | . | / | / | / | /
COc1ccc(Nc2c(-c3ccc(C)cc3)nc3cnccn23)cc1 | . | / | . | . | . | . | / | / | /
C[C@@H]1CN([C@@H](C)CO)C(=O)c2cc(C#Cc3cccnc3)cnc2O[C@H]1CN(C)S(C)(=O)=O | / | 74 | / | / | / | . | . | . | .
COc1cccc(NC(=O)N2C[C@H](O)COC[C@@H]3O[C@@H](CC(=O)N(C)C)CC[C@H]32)c1 | / | 99 | / | / | / | . | . | . | .
COc1cc(CNCc2ccccc2)ccc1OCC(O)c1ccccc1 (stereo not drawn) | . | . | . | . | . | . | / | / | /
CCCCc1nnc(NC(=O)C=C(C)C)s1 | . | . | . | . | . | / | / | / | /
Cc1cc2c(c(=O)n1Cc1cccnc1)C(Cc1ccccc1)C(C#N)=C(N)O2 (stereo not drawn) | . | / | . | . | . | / | / | / | /
CN(Cc1ccccc1)C(=O)CCS(=O)(=O)c1ccc2c(c1)NC(=O)CS2 | . | 41 | . | . | . | / | . | . | .
CC(C)NC(=O)N1CC[C@@H]2[C@H]1c1cc(-c3ccc(F)cc3)ccc1N(C)[C@@H]2CO | / | / | / | / | / | . | / | / | /
Cc1ccnc(NC(c2cccnc2)c2ccc3cccnc3c2O)c1 (stereo not drawn) | . | / | . | . | . | . | / | / | /
Cc1ccccc1OCc1nnc(SCC(=O)Nc2ccc3c(c2)oc2ccccc23)n1C | . | . | . | . | . | / | / | / | /
COc1cc(NC(=O)c2csc(N)n2)cc(C(=O)Nc2cccc(C(F)(F)F)c2)c1 | . | . | . | . | . | . | / | / | /
O=C(N[C@@H]1CC[C@@H](CCn2cc(C3(O)CCCC3)nn2)O[C@H]1CO)C1CCOCC1 | / | . | / | / | / | . | / | / | /
O=C(NC1CCCc2c1cnn2-c1cc(F)cc(F)c1)c1ccc[n+]([O-])c1 (stereo not drawn) | . | 65 | . | . | . | . | . | . | .
Cc1ccccc1CC1S/C(=N/N=C/c2ccco2)NC1=O (stereo not drawn) | / | / | . | / | / | . | / | / | /
CCOc1ccc(C(=O)Nc2cc3c(cc2N2CCCC2)n(CC)c(=O)n3CC)cc1OCC | . | 57 | . | . | . | . | . | . | .
CCOC(=O)c1c(N)sc(C(N)=O)c1C | . | 58 | . | . | . | / | . | . | .
COC(=O)c1c(C(=O)OC)c(-c2ccc(F)cc2)n2c1CS(=O)C2 (stereo not drawn) | . | 60 | . | . | . | . | . | . | .
COc1ccc2nc3oc(C(=O)NCCCOC(C)C)cc3cc2c1 | . | . | . | . | . | . | / | / | /
COc1ccc(Cc2c(-c3ccc(OC)c(OC)c3)nc3c(C)cc(Br)cn23)c(C)c1 | / | 69 | / | / | / | . | . | . | .
COc1ccc(-c2cc(C)no2)cc1S(=O)(=O)NCCCN(C)Cc1ccccc1 | . | . | . | . | . | . | / | / | /
C[C@@H]1CN([C@@H](C)CO)C(=O)c2cc(C#CC3CC3)cnc2O[C@@H]1CN(C)Cc1cccc(C(=O)O)c1 | / | . | / | / | / | / | / | / | /
COc1ccc(-c2nc3cnccn3c2Nc2ccc3c(c2)OCO3)cc1 | . | 54 | . | . | . | . | . | . | .
